Sampled rows, rich in hits. Any-hit rate of the full collection: about 10%.
VDR inh – blocks the human vitamin D receptor | P11473 | VDR-SRC2-3 peptide fluorescence polarization, 2 h | Potency, µM, actives largely listed as inhibitors | hit rate 0.93% among 400,000
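Fluorescence polarization assay measuring small-molecule disruption of VDR binding to the coregulator peptide SRC2-3. Compounds were pin-transferred (23 nl) into the reagent mix and incubated 2 h at room temperature before reading.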
G9a block – inhibitors of human histone lysine methyltransferase G9a; Potency, µM (highest dose often 102 µM), most hits filed as inhibitors; G9a H3K9 monomethylation, AlphaScreen, 2 h; hit rate 8.8% among 350,000; Q96KQ7; also: nearly all actives have a fitted effect of over 75% in size
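Quantitative HTS format: methyltransferase activity on a biotin-tagged H3K9 peptide is measured by AlphaScreen, using a rabbit anti-monomethyl-H3K9 antibody with streptavidin donor and anti-IgG acceptor beads. Final levels are 20 nM enzyme, 500 nM peptide, 20 uM SAM; 2 h RT.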
CCT chaperon mod – changes cytosolic chaperonin activity | purified chaperonin ATPase assay, HTRF ADP detection, 30 min | activity change, % (no concentration beside the values), hits read low | hit rate 0.3% among 360,000; in the data active = activity change below about -30%
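First, chaperonin was dispensed at 40 nM or 20 nM final depending on batch activity. Next, compounds were pinned at 76 uM and ATP added at 10 uM. After 30 min at 37 °C, ADP detection reagents ran 30 min at ambient temperature.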
MmCpn inh – M. maripaludis TRiC chaperonin inhibition; purified Mm-Cpn ATPase, ADP Transcreener TR-FRET; Potency, µM (highest dose often 76.9 µM), actives largely listed as inhibitors; hit rate 0.031% among 330,000; also: nearly all actives have a fitted effect of over 80% in size
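25 nM Mm-CPN + cpd, 10 min 37°C; + 10 uM ATP, 30 min 37°C; buffer 30 mM Tris pH 7.4, 100 mM KCl, 5 mM MgCl2, 1 mM DTT; Transcreener ADP HTRF detection 30 min RT.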
PLK1 PBD block – inhibitors of human PLK1 polo-box domain binding; P53350; AID 720504; Plk1 PBD binding of FITC phosphopeptide, fluorescence polarization; hit rate 2.8% among 360,000; Potency, µM, most hits filed as inhibitors; also: series mostly up to about 57 µM; nearly all actives have a fitted effect of over 65% in size
Target sequence (P53350 whole entry, looked up, the tested form may be a part): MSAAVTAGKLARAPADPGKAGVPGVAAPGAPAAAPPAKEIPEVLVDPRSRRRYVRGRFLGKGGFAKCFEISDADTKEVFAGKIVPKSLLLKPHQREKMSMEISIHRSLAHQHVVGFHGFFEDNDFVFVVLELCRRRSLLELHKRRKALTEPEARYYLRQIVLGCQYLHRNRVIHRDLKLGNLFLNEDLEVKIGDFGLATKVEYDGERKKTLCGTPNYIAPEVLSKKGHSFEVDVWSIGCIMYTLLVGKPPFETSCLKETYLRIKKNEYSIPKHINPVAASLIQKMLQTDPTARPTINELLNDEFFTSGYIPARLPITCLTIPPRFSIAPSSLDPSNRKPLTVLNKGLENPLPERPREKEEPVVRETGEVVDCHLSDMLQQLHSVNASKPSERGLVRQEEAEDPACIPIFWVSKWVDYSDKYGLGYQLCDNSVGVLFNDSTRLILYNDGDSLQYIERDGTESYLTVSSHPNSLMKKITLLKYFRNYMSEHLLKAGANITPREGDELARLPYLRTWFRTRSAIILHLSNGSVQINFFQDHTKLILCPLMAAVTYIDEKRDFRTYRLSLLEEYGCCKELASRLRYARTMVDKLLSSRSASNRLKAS
Sfp inh – inhibitors of Bacillus subtilis Sfp phosphopantetheinyl transferase; Q9F4F7; Biochemical Sfp PPTase activity, qHTS; Potency, µM, most hits filed as inhibitors; hit rate 3.5% among 310,000; AID 1490;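 also: the enzyme is Sfp with the accession as filed and its product quenches rhodamine fluorescence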
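Fluorescence-quenching assay with 15 nM Sfp, 5 uM rhodamine-CoA and 12.5 uM BHQ-2-labelled ybbR peptide in pH 7.6 Hepes/MgCl2 buffer. Enzyme was pre-incubated with compound for 15 min at room temperature. Rate was taken from the 30-min fluorescence change (525/598 nm).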
A number is an active result; . = inactive; ? = inconclusive; / = not tested or not shown; [ ] = another dose, or the depositor's remark. Unless noted, calls follow the shape of the dose curve; as a rule, active = well fitted curve in the direction sought with a large enough effect; inconclusive = small, poorly fitted or top-dose-only effect, or another doubt; inactive = no such curve, though single readings can be large; an effect the other way counts as inactive or inconclusive.

SMILES | VDR inh | G9a block | CCT chaperon mod | MmCpn inh | PLK1 PBD block | Sfp inh
CC(=O)Nc1cccc(N=NN2CCCCC2)c1 | . | 22µM | . | . | . | .
CCC1=Nc2cc(C(=O)N3CCCCC3)ccc2Sc2ccc(C)cc21 | . | ? | . | . | . | .
CCc1nnc(NC(=O)c2cc(Cl)ccn2)s1 | . | 79.4µM | . | . | ? | .
COc1ccc(-n2cnc3c(sc4nc(N5CCOCC5)c5c(c43)CCCC5)c2=O)cc1 | . | . | . | . | . | .
C=CCC(NCc1ccccc1)c1ccc(C)o1 (stereo not drawn) | . | / | . | / | 11µM | /
CC(C)c1nn2c(=O)cc(COC(=O)c3ccccc3NC(=O)C3CCCCC3)nc2s1 | . | . | / | / | / | /
O=C(CCN1CCCCC1)NNC(=S)NC(=O)c1ccc(Br)cc1 | . | 11.2µM | . | . | . | .
Cc1ccc(C)c2[nH]c(=O)c(CN(CC3CCCO3)C(=S)NCc3ccco3)cc12 (stereo not drawn) | . | 45µM | . | . | . | .
CCc1cccc(NC(=O)CCS(=O)(=O)c2ccc3c(c2)NC(=O)CO3)c1 | . | . | . | . | 27µM | .
CCOC(=O)CSC1=C(C#N)C(=O)NC(c2ccc(OC)c(OC)c2)S1 (stereo not drawn) | ? | ? | . | . | 12µM | 40µM
CC1CCC2C(=O)N(c3ccc(C(=O)Oc4cccc5cccnc45)cc3)C(=O)C2C1 (stereo not drawn) | . | ? | . | . | . | 10µM
C/C(=N\Nc1ccc(C(F)(F)F)cc1[N+](=O)[O-])C1CC1 | . | 7.9µM | . | . | . | .
Cc1nc(CN2CCC(c3ccccc3)CC2)cc(=O)[nH]1 | ? | .[12.7 µM] | . | . | 21.2µM | .
Cc1cccc(N=Nc2c(C)c(C#N)c(O)[nH]c2=O)c1 | . | 50µM | . | . | . | .
COc1ccc(OC)c(CNc2ncnc3onc(C)c23)c1 | . | . | / | / | / | /
COc1ccc(N2CCN(C3CCCN(S(=O)(=O)c4ccccc4)C3)CC2)cc1 (stereo not drawn) | . | / | . | . | . | .
Nc1nc(C(=O)N2CCOCC2)nn1S(=O)(=O)c1ccccc1 | . | 18µM | . | . | . | .
CCN(CC)CCN(C(=O)c1ccc2c(c1)CCCC2)c1nc2c(C)cccc2s1 | . | 35µM | . | . | . | .
COC(=O)C/C=C\[C@@H](C)[C@H]1C=C[C@H](O)[C@@H](CO)O1 | / | / | / | / | / | .
O=c1cc(-c2ccc(O)cc2)oc2cc(O)c([C@@H]3O[C@H](CO)[C@@H](O)[C@H](O)[C@H]3O)c(O)c12 | . | / | . | . | . | .
Cc1ccc(Cl)cc1N1CCN(S(=O)(=O)c2ccc3oc(=O)c4ncn(C)c4c3c2)CC1 | . | . | / | / | / | /
COc1ccccc1-c1cc(NC(=O)COc2ccccc2Cl)n(-c2ccccc2)n1 | . | . | / | / | / | /
CCN(CC)S(=O)(=O)c1ccc(NC(=O)c2c(C)oc3ncnc(N4CCCCC4)c23)cc1 | . | . | / | / | / | /
Cc1nc(SCC(=O)Nc2cccc(S(=O)(=O)N3CCOCC3)c2)nc(C)c1C | . | / | . | . | . | /
COc1ccccc1-c1ccc2ncnc(NCCN3CCOCC3)c2c1 | ? | .[0.501 µM] | / | / | / | .
SMILES | VDR inh | G9a block | CCT chaperon mod | MmCpn inh | PLK1 PBD block | Sfp inh
CNC(=S)NNC(=O)c1sc2cc(C(F)(F)F)cnc2c1-c1cccnc1 | . | ? | . | . | ? | .
O=C1C2C3C=CC(CC3)C2C(=O)N1c1ccc(F)cc1 (stereo not drawn) | . | .[0.501 µM] | . | . | . | .
C=CCc1cc(Cl)ccc1OCCOCCNC(C)CC (stereo not drawn) | . | 10µM | . | . | . | ?
Cc1ccc(-c2nc3sc(CCNS(=O)(=O)c4cc(F)ccc4F)c(C)n3n2)cc1 | . | . | / | / | / | /
COc1ccc(NC(=O)CN2C(=O)CCn3nc(-c4cccn4C)cc32)cc1 | . | . | / | / | / | /
C/C(CC(=O)NC1CCCCC1)=N\NC(=O)c1ccccc1C | . | 40µM | . | . | . | .
CCOC(=O)c1c(NC(=O)c2cc(-c3ccc(OC)c(OC)c3)on2)sc2c1CCCC2 | ? | 3.98µM | / | / | / | /
CCOC(=O)CSc1nsc(SCC(=O)OCC)c1C#N | . | . | . | . | . | .
O=C(Cc1csc2nc(-c3ccc(F)cc3)cn12)NCc1ccccc1 | . | . | / | / | / | /

Bioassay records (PubChem BioAssay)
